Assay outcomes deposited in PubChem BioAssay by National Center for Advancing Translational Sciences (NCATS).
Sampled rows, rich in hits. Any-hit rate of the full collection: about 21%.
TDP1 cell noCPT: qHTS for Inhibitors of human tyrosyl-DNA phosphodiesterase 1 (TDP1): qHTS in cells in absence of CPT; DT40 Tdp1-/- hTDP1 cells, no CPT, ATP luminescence, 48 h; Potency, µM (series often up to 46.2 µM), for inactives: at the top dose activity change, negative = growth inhibition, most hits filed as inhibitors; 420,000 compounds, 15% hits; AID 686978, 2013; further: potency means the concentration at half of the fitted maximal effect; nearly all actives have a fitted effect of over 55% in size
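Growth of hTDP1-complemented DT40 Tdp1-knockout cells is measured by ATP luminescence after at least 48 hr compound exposure at 37 °C, with DMSO substituting for the 20 nM CPT used in the parallel screen.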
Gal4-VP16 FLuc: counter-screen for ROR gamma inhibitors: Gal4-VP16 reporter. Drosophila S2 Gal4-VP16 UAS-luciferase, luminescence, 20 h. Potency, µM (titrated, usually from 53.6 µM), inactives show top-dose activity, negative = inhibition, usual class: inhibitors. 310,000 compounds, 3.5% hits;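 further: Gal4-VP16 expression switched on by copper sulfate through the metallothionein promoter; potency means the concentration at half of the fitted maximal effect; nearly all actives have a fitted effect of over 50% in size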
RORg inh: ROR gamma (mouse) transcription inhibition; AID 2551; Drosophila S2 Gal4-RORgamma UAS-luciferase reporter, 20 h; Potency, µM (top dose mostly 53.6 µM), for the others: top-dose activity change, negative = inhibition, actives largely listed as inhibitors; P51450; 310,000 compounds, 5.4% hits; further: potency means the concentration at half of the fitted maximal effect; nearly all actives have a fitted effect of over 60% in size
Target sequence (P51450 whole entry, looked up, the tested form may be a part): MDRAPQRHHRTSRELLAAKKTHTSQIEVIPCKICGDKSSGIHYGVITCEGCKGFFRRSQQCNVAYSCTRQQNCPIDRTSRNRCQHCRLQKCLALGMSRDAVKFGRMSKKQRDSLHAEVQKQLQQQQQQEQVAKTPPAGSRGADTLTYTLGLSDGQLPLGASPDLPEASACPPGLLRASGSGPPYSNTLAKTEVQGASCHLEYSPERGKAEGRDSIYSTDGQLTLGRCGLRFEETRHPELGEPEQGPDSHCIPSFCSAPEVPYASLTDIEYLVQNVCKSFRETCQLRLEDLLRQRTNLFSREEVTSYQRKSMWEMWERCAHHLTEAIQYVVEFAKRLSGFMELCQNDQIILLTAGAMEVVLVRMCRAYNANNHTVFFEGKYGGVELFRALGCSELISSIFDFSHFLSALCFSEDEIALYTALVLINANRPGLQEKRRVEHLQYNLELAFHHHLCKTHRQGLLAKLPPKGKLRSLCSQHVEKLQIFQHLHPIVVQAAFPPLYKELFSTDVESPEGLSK
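Drosophila S2 cells stably expressing Gal4-DBD/mouse RORγ fusion under metallothionein promoter plus UAS-luciferase; compound 1 h, then 700 uM CuSO4 induction for 20 h at ambient temperature; inhibition read as reduced luminescence.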
IL-1B inflam inh: inflammasome signaling inhibition, IL-1 beta readout; THP-1 LPS/ATP IL-1B secretion, AlphaLISA, 16 h; active compounds read low; activity change, % at 57.5 µM; 360,000 compounds, 4.7% hits; AID 743279; in the data active means activity change below about -50%; inconclusive means mostly about -30% to -49%
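THP-1 cells pretreated 1 hr with compounds (up to 57.5 uM final), then stimulated with LPS (250 ng/mL final) plus ATP (1.25 mM final); secreted IL-1B measured by AlphaLISA after 16 hr, decreased signal indicating inhibition.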
TDP1 cell CPT: DT40-hTDP1 cell growth loss with CPT. AID 686979. 420,000 compounds, 12% hits. Potency, µM (highest dose often 46.2 µM), inactives show at the top dose activity change, negative = growth inhibition, actives largely listed as inhibitors. chicken DT40 Tdp1-/-;hTDP1 cells + 20 nM CPT, ATP luminescence, 48 h; further: potency means the concentration at half of the fitted maximal effect; nearly all actives have a fitted effect of over 55% in size
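Chicken DT40 Tdp1-/- cells complemented with human TDP1, 400 cells/well, exposed to compounds plus 20 nM camptothecin for at least 48 h at 37 C; viability read as ATP content by CellTiter-Glo luminescence.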
ELG1 repair inh: inhibitors of ELG1-dependent DNA repair in HEK293T cells; HEK293T ELG1-luciferase reporter, luminescence, 16 h; DNA damage induced by 5-fluorouridine; Potency, µM (doses to about 46.1 µM), without a hit: top-dose activity change, negative = inhibition, usual class: inhibitors; 330,000 compounds, 2.3% hits; further: potency means the concentration at half of the fitted maximal effect; nearly all actives have a fitted effect of over 55% in size
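In this reporter screen, reduction of luminescence relative to DMSO vehicle indicated activity. Compounds and 5-fluorouridine were added together to 2,000 cells per well, incubated for 16 hr at 37 °C, then developed with ONE-Glo.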
Active calls of the source: *; [ ] = another dose, or the depositor's remark. Unless noted, the call rests on the fitted dose curve; in most records, active means well fitted curve in the direction sought with a large enough effect; inconclusive means small, poorly fitted or top-dose-only effect, or another doubt; inactive means no such curve, though single readings can be large; an effect the other way counts as inactive or inconclusive. On the % scale 0 is the no-effect control and ±100 the full control effect.

Screening CCOc1ccc(NC(=O)CCSc2nc3c(c(CC)c2C#N)C(=O)CC(C)(C)C3)cc1 returned TDP1 cell noCPT 21µM*, Gal4-VP16 FLuc 1%, RORg inh -14%, IL-1B inflam inh -15, TDP1 cell CPT inconclusive and ELG1 repair inh -14%.
Screening Cc1ccc(CNC(=O)[C@]2(C(F)(F)F)C[C@H](CCc3ccccc3)CCCO2)o1 returned Gal4-VP16 FLuc -11% and RORg inh 5%.
c1ccc(C(c2ccccc2)N2CCN(Cc3nnnn3C3CCCC3)CC2)cc1 was read as TDP1 cell noCPT 16µM*, Gal4-VP16 FLuc -2%, RORg inh 23%, IL-1B inflam inh -14, TDP1 cell CPT inconclusive and ELG1 repair inh inconclusive.
COc1ccc(N2CCN(c3nc4ccc(C(=O)c5ccccc5)cc4n4cnnc34)CC2)cc1 was read as TDP1 cell noCPT -96% and TDP1 cell CPT 16µM*.
Screening CCOC(=O)c1ccccc1NC(=O)N(Cc1ccc(C)cc1)Cc1cccn1-c1nnc(N2CCCC2=O)s1 returned TDP1 cell noCPT 18µM* and TDP1 cell CPT 23µM*.
Cc1ccc(NS(=O)(=O)c2ccc(-n3cccn3)cc2)cc1F was read as TDP1 cell noCPT -19%, Gal4-VP16 FLuc -23%, RORg inh 28%, IL-1B inflam inh -3, TDP1 cell CPT inconclusive and ELG1 repair inh -5%.
Screening Cc1ccc(C)c(OC(=O)C2CSC3(C)CCC(=O)N23)c1C (stereo unspecified) returned TDP1 cell noCPT inconclusive, IL-1B inflam inh -21, TDP1 cell CPT -15% and ELG1 repair inh 3%.
For COCCN(CC(=O)Nc1cccc(C)c1C)C(=O)Cc1ccsc1 the results were TDP1 cell noCPT -23%, IL-1B inflam inh 0, TDP1 cell CPT 2% and ELG1 repair inh 21%.
For O=C(c1ccc(Cl)c(S(=O)(=O)N2CCCC2)c1)N1CCCCC1 the results were TDP1 cell noCPT inconclusive, Gal4-VP16 FLuc 4%, RORg inh -1%, IL-1B inflam inh 5, TDP1 cell CPT -18% and ELG1 repair inh -1%.
Screening Cc1cc(NC(=O)c2ccc(N(C)S(=O)(=O)c3ccccc3)cc2)no1 returned TDP1 cell noCPT inconclusive, Gal4-VP16 FLuc -7%, RORg inh 13%, IL-1B inflam inh 0, TDP1 cell CPT -44% and ELG1 repair inh inconclusive.
`COc1cccc(/C=N/NC(=O)c2cccc3ccccc23)c1` gave TDP1 cell noCPT inconclusive, Gal4-VP16 FLuc 4%, RORg inh -4%, IL-1B inflam inh 33, TDP1 cell CPT inconclusive and ELG1 repair inh -12%.
Screening COC(=O)C(C)N1C(=O)S/C(=C/c2cc(C)n(C(C)C)c2C)C1=O (stereo unspecified) returned TDP1 cell noCPT inconclusive, Gal4-VP16 FLuc inconclusive, RORg inh -20%, IL-1B inflam inh -12, TDP1 cell CPT 16µM* and ELG1 repair inh inconclusive.
COc1cc(NC(=O)CN2C(=O)COc3ccc(S(=O)(=O)NC4CCCC4)cc32)cc(OC)c1 was read as TDP1 cell noCPT -19% and TDP1 cell CPT -2%.
O=[N+]([O-])c1cc(C(F)(F)F)ccc1NCCc1c[nH]c2ccccc12 was read as TDP1 cell noCPT inconclusive, Gal4-VP16 FLuc inconclusive, RORg inh 25%, IL-1B inflam inh -96*, TDP1 cell CPT -26% and ELG1 repair inh inconclusive.
Cc1cccc(-c2onc3ccc(C4(C)OCCO4)cc23)c1 was read as TDP1 cell noCPT 15µM*, Gal4-VP16 FLuc -11%, RORg inh inconclusive, IL-1B inflam inh -9, TDP1 cell CPT inconclusive and ELG1 repair inh inconclusive.
For O=C(NCc1nc(-c2ccc(Cl)cc2)no1)c1ccc2c(c1)OCO2 the results were TDP1 cell noCPT -17%, Gal4-VP16 FLuc 0%, RORg inh 3%, IL-1B inflam inh -5, TDP1 cell CPT -4% and ELG1 repair inh -5%.
`N#CCCn1c(=O)c(-c2ccccc2)nc2cnc(OCc3ccccc3)nc21` gave TDP1 cell noCPT inconclusive, Gal4-VP16 FLuc 4%, RORg inh -5% and TDP1 cell CPT -7%.
For O=S(=O)(Nc1ccc(Br)cc1F)c1ccc2nc(-c3ccccc3)[nH]c2c1 the results were TDP1 cell noCPT inconclusive and TDP1 cell CPT -21%.
`COc1ccc(-n2nnnc2C2CCN(S(=O)(=O)c3ccc(NC(C)=O)cc3)CC2)cc1` gave TDP1 cell noCPT 4.6µM* and TDP1 cell CPT 5.8µM*.
Screening CCn1c(C)nc([N+](=O)[O-])c1Sc1ccc(F)cc1 returned TDP1 cell noCPT 16µM*, Gal4-VP16 FLuc -11%, RORg inh -26%, IL-1B inflam inh inconclusive, TDP1 cell CPT inconclusive and ELG1 repair inh inconclusive.
`Cc1cnc(C(=O)Nc2nnc(C)s2)cn1` gave TDP1 cell noCPT -1%, Gal4-VP16 FLuc 11%, RORg inh inconclusive, IL-1B inflam inh -6, TDP1 cell CPT -4% and ELG1 repair inh inconclusive.
Screening CCOC(=O)C1(Cc2cccc(F)c2)CCN(Cc2cnc(C)s2)CC1 returned TDP1 cell noCPT 23µM*, Gal4-VP16 FLuc -1%, RORg inh 11%, IL-1B inflam inh 9, TDP1 cell CPT 26µM* and ELG1 repair inh -21%.
Cc1ccc(C(=O)CCC(=O)NCc2ccc(Cl)cc2)cc1 was read as TDP1 cell noCPT -6%, IL-1B inflam inh 5, TDP1 cell CPT -10% and ELG1 repair inh 14%.
N#C/C(=C(/O)c1ccco1)c1nc2ccccc2s1 was read as TDP1 cell noCPT 15µM*, Gal4-VP16 FLuc -11%, RORg inh inconclusive, IL-1B inflam inh -18, TDP1 cell CPT inconclusive and ELG1 repair inh inconclusive.
NNc1nc(N)c2c(n1)-c1ccccc1CC21CCCC1 was read as TDP1 cell noCPT 16µM*, Gal4-VP16 FLuc inconclusive, RORg inh 18µM*, IL-1B inflam inh -9, TDP1 cell CPT 10µM* and ELG1 repair inh inconclusive.
CC(NC(=S)Nc1ccccc1OC(F)F)C(C)(C)C (stereo unspecified) was read as TDP1 cell noCPT -12%, Gal4-VP16 FLuc inconclusive, RORg inh inconclusive, IL-1B inflam inh 5, TDP1 cell CPT -6% and ELG1 repair inh 10%.
